Reference: PubChem BioAssay AID1159580 (chemical genetic matrix, 2015)
Values joined by “and” are separate entries in the source; they are usually repeats but may differ in a detail not shown here. Equal entries are not always repeated. Screen size: about 5,500 compounds; about 2,000 (36%) were called active. About 18% were inconclusive and are not listed. This is one part of the list. Values without a mark were called inactive. Cut-off read from the data, not from the text of the source: active = normalized growth mostly below about 0.91 (no sharp cut-off); inconclusive = no clear call, values can overlap the other calls; inactive = mostly above about 0.92.

Test: chemical genetic growth profiling, strain panel (AID 1159580);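 note: tested at 20 µM; growth read once vehicle control cultures reached saturation at 30 °C; 1 = growth at the plate median or of vehicle wells; lower values mean less growth of the strain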
Details: S. cerevisiae deletion strains, growth OD

Question: For NC(N)=O, which normalized growth (locus YAL013W, strain DEP1, stronger effect = lower value) is on record?
Answer: 1.02

Question: What about the normalized growth (locus YAL021C, strain ccr4, stronger effect = lower value) of the same molecule?
Answer: 1.02

Question: And the normalized growth (locus YAL026C, strain drs2, stronger effect = lower value)?
Answer: 1.01

Question: And the normalized growth (locus YAL030W, strain snc1, stronger effect = lower value)?
Answer: 1.02

Question: And the normalized growth (locus YBL061C, strain skt5, stronger effect = lower value)?
Answer: 1.02

Question: And the normalized growth (locus YBR009C, strain hhf1, stronger effect = lower value)?
Answer: 0.978

Question: And the normalized growth (locus YBR021W, strain FUR4, stronger effect = lower value)?
Answer: 0.953

Question: What about the normalized growth (locus YBR023C, strain chs3, stronger effect = lower value) of the same molecule?
Answer: 1.02

Question: What about the normalized growth (locus YBR171W, strain sec66, stronger effect = lower value) of the same molecule?
Answer: 1.03

Question: And the normalized growth (locus YBR229C, strain ROT2, stronger effect = lower value)?
Answer: 0.989

Question: And the normalized growth (locus YBR231C, strain swc5, stronger effect = lower value)?
Answer: 1.03

Question: And the normalized growth (locus YBR279W, strain paf1, stronger effect = lower value)?
Answer: 1.01

Question: What about the normalized growth (locus YCL011C, strain gbp2, stronger effect = lower value) of the same molecule?
Answer: 0.992

Question: And the normalized growth (locus YCL016C, strain dcc1, stronger effect = lower value)?
Answer: 0.984

Question: And the normalized growth (locus YCL029C, strain bik1, stronger effect = lower value)?
Answer: 0.991

Question: And the normalized growth (locus YCL061C, strain MRC1, stronger effect = lower value)?
Answer: 1.03

Question: What about the normalized growth (locus YCL069W, strain vba3, stronger effect = lower value) of the same molecule?
Answer: 1

Question: And the normalized growth (locus YCR088W, strain abp1, stronger effect = lower value)?
Answer: 1.01

Question: And the normalized growth (locus YDL005C, strain med2, stronger effect = lower value)?
Answer: 1.01

Question: And the normalized growth (locus YDL035C, strain GPR1, stronger effect = lower value)?
Answer: 1.01

Question: What about the normalized growth (locus YDL040C, strain nat1, stronger effect = lower value) of the same molecule?
Answer: 1.01

Question: What about the normalized growth (locus YDL074C, strain BRE1, stronger effect = lower value) of the same molecule?
Answer: 1.07

Question: And the normalized growth (locus YDL101C, strain DUN1, stronger effect = lower value)?
Answer: 1

Question: What about the normalized growth (locus YDL134C, strain PPH21, stronger effect = lower value) of the same molecule?
Answer: 1

Question: What about the normalized growth (locus YDL185W, strain tfp1, stronger effect = lower value) of the same molecule?
Answer: 0.983

Question: What about the normalized growth (locus YDL192W, strain arf1, stronger effect = lower value) of the same molecule?
Answer: 0.994

Question: What about the normalized growth (locus YDR001C, strain nth1, stronger effect = lower value) of the same molecule?
Answer: 1.02

Question: And the normalized growth (locus YDR069C, strain doa4, stronger effect = lower value)?
Answer: 1.04

Question: And the normalized growth (locus YDR101C, strain arx1, stronger effect = lower value)?
Answer: 0.997

Question: What about the normalized growth (locus YDR137W, strain rgp1, stronger effect = lower value) of the same molecule?
Answer: 1.03

Question: What about the normalized growth (locus YDR150W, strain NUM1, stronger effect = lower value) of the same molecule?
Answer: 1.01

Question: What about the normalized growth (locus YDR159W, strain sac3, stronger effect = lower value) of the same molecule?
Answer: 0.965

Question: And the normalized growth (locus YDR162C, strain NBP2, stronger effect = lower value)?
Answer: 1.04

Question: And the normalized growth (locus YDR195W, strain ref2)?
Answer: 1.03

Question: What about the normalized growth (locus YDR297W, strain sur2, stronger effect = lower value) of the same molecule?
Answer: 1.01

Question: What about the normalized growth (locus YDR318W, strain mcm21, stronger effect = lower value) of the same molecule?
Answer: 0.998

Question: And the normalized growth (locus YDR334W, strain swr1, stronger effect = lower value)?
Answer: 1.01

Question: And the normalized growth (locus YDR335W, strain msn5, stronger effect = lower value)?
Answer: 1.01

Question: What about the normalized growth (locus YDR388W, stronger effect = lower value) of the same molecule?
Answer: 0.985

Question: What about the normalized growth (locus YDR392W, strain spt3, stronger effect = lower value) of the same molecule?
Answer: 0.959

Question: What about the normalized growth (locus YDR502C, strain sam2, stronger effect = lower value) of the same molecule?
Answer: 0.997

Question: What about the normalized growth (locus YEL003W, strain gim4, stronger effect = lower value) of the same molecule?
Answer: 1.01

Question: What about the normalized growth (locus YEL037C, strain rad23, stronger effect = lower value) of the same molecule?
Answer: 1.01

Question: What about the normalized growth (locus YEL061C, strain CIN8 (second series), stronger effect = lower value) of the same molecule?
Answer: 1.01

Question: And the normalized growth (locus YEL061C, strain CIN8, stronger effect = lower value)?
Answer: 1.05

Question: And the normalized growth (locus YER015W, strain faa2, stronger effect = lower value)?
Answer: 1.02

Question: What about the normalized growth (locus YER016W, strain bim1, stronger effect = lower value) of the same molecule?
Answer: 0.984

Question: And the normalized growth (locus YER110C, stronger effect = lower value)?
Answer: 0.989

Question: What about the normalized growth (locus YER111C, strain swi4, stronger effect = lower value) of the same molecule?
Answer: 1.01

Question: What about the normalized growth (locus YER155C, strain BEM2 (second series), stronger effect = lower value) of the same molecule?
Answer: 1.01

Question: What about the normalized growth (locus YER155C, strain BEM2, stronger effect = lower value) of the same molecule?
Answer: 0.988

Question: What about the normalized growth (locus YER167W, strain BCK2, stronger effect = lower value) of the same molecule?
Answer: 0.983

Question: What about the normalized growth (locus YFR010W, strain ubp6, stronger effect = lower value) of the same molecule?
Answer: 1.01

Question: What about the normalized growth (locus YGL078C, strain dbp3, stronger effect = lower value) of the same molecule?
Answer: 0.988

Question: What about the normalized growth (locus YGL086W, strain mad1, stronger effect = lower value) of the same molecule?
Answer: 0.99

Question: And the normalized growth (locus YGL167C, strain pmr1, stronger effect = lower value)?
Answer: 1.02

Question: And the normalized growth (locus YGL173C, strain kem1, stronger effect = lower value)?
Answer: 1.02

Question: And the normalized growth (locus YGL227W, strain vid30, stronger effect = lower value)?
Answer: 1.02

Question: What about the normalized growth (locus YGL240W, strain doc1, stronger effect = lower value) of the same molecule?
Answer: 1.03

Question: And the normalized growth (locus YGL248W, strain PDE1, stronger effect = lower value)?
Answer: 1

Question: And the normalized growth (locus YGL253W, strain hxk2, stronger effect = lower value)?
Answer: 1.01

Question: And the normalized growth (locus YGR078C, strain PAC10, stronger effect = lower value)?
Answer: 1.03

Question: What about the normalized growth (locus YGR135W, strain pre9, stronger effect = lower value) of the same molecule?
Answer: 1

Question: And the normalized growth (locus YGR229C, strain SMI1, stronger effect = lower value)?
Answer: 1.03

Question: And the normalized growth (locus YGR252W, strain gcn5, stronger effect = lower value)?
Answer: 0.986

Question: What about the normalized growth (locus YHR013C, strain ard1, stronger effect = lower value) of the same molecule?
Answer: 0.998

Question: What about the normalized growth (locus YHR027C, strain rpn1, stronger effect = lower value) of the same molecule?
Answer: 1.01

Question: And the normalized growth (locus YHR030C, strain SLT2, stronger effect = lower value)?
Answer: 0.986 and 1.01

Question: What about the normalized growth (locus YHR079C, strain IRE1 (second series), stronger effect = lower value) of the same molecule?
Answer: 0.991

Question: What about the normalized growth (locus YHR079C, strain IRE1, stronger effect = lower value) of the same molecule?
Answer: 1.01

Question: What about the normalized growth (locus YHR094C, strain hxt1, stronger effect = lower value) of the same molecule?
Answer: 0.996

Question: And the normalized growth (locus YHR129C, strain ARP1, stronger effect = lower value)?
Answer: 0.998

Question: And the normalized growth (locus YHR142W, strain chs7, stronger effect = lower value)?
Answer: 1.02

Question: And the normalized growth (locus YHR200W, strain rpn10, stronger effect = lower value)?
Answer: 0.994

Question: What about the normalized growth (locus YIL066C, strain RNR3, stronger effect = lower value) of the same molecule?
Answer: 1.01

Question: What about the normalized growth (locus YIL073C, strain SPO22, stronger effect = lower value) of the same molecule?
Answer: 1.02

Question: What about the normalized growth (locus YIL125W, strain kgd1, stronger effect = lower value) of the same molecule?
Answer: 0.987

Question: What about the normalized growth (locus YIR030C, strain dcg1, stronger effect = lower value) of the same molecule?
Answer: 0.99

Question: What about the normalized growth (locus YJL092W, strain hpr5, stronger effect = lower value) of the same molecule?
Answer: 1.01

Question: What about the normalized growth (locus YJL095W, strain BCK1 (second series), stronger effect = lower value) of the same molecule?
Answer: 1.03

Question: And the normalized growth (locus YJL095W, strain BCK1, stronger effect = lower value)?
Answer: 1.05 and 1.01

Question: And the normalized growth (locus YJL115W, strain asf1, stronger effect = lower value)?
Answer: 1.01

Question: What about the normalized growth (locus YJL129C, strain trk1, stronger effect = lower value) of the same molecule?
Answer: 1.03

Question: And the normalized growth (locus YJL134W, strain LCB3, stronger effect = lower value)?
Answer: 0.99

Question: What about the normalized growth (locus YJL154C, strain vps35, stronger effect = lower value) of the same molecule?
Answer: 1.01

Question: What about the normalized growth (locus YJL164C, strain tpk1, stronger effect = lower value) of the same molecule?
Answer: 0.985

Question: And the normalized growth (locus YJL166W, strain qcr8, stronger effect = lower value)?
Answer: 1.02

Question: What about the normalized growth (locus YJL168C, strain set2, stronger effect = lower value) of the same molecule?
Answer: 0.98

Question: And the normalized growth (locus YJL187C, strain SWE1 (second series), stronger effect = lower value)?
Answer: 1

Question: What about the normalized growth (locus YJL187C, strain SWE1, stronger effect = lower value) of the same molecule?
Answer: 1.02

Question: And the normalized growth (locus YJR043C, strain POL32, stronger effect = lower value)?
Answer: 1.17 [resistant] (active)

Question: What about the normalized growth (locus YJR066W, strain TOR1, stronger effect = lower value) of the same molecule?
Answer: 0.951
